# In PubChem BioAssay (NCATS):
# Results filed as inconclusive are left out. Unmarked numbers belong to inactive results. Active and inactive are the calls of the source. Calls come from the whole dose curve; as a rule, active = well fitted cell-killing curve with a large enough effect; inconclusive = small, poorly fitted or top-dose-only effect, or effect the other way; inactive = no such curve, though single readings can be large or run the other way.
# Assays:
# [1] = Quantitative High-Throughput drug screen in 47 multiple myeloma cell lines against the NCATS MIPE library collection: L363_DSMZ cell viability assay (AID 1918984); note: nearly all actives have a fitted effect of over 40% in size
# Summary of the method: (§1)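 Myeloma cells (500/well) treated with MIPE 4.0 compounds for 48 h at 37 °C, 5% CO2. Viability read as ATP via CellTiter-Glo luminescence after 5 min at RT; DMSO-only wells = 100%, media-only = 0% viability.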
# [2] = Quantitative High-Throughput drug screen in 47 multiple myeloma cell lines against the NCATS MIPE library collection: OPM1_PLB cell viability assay (AID 1918989); note: nearly all actives have a fitted effect of over 40% in size
# Summary of the method: as §1
# [3] = Quantitative High-Throughput drug screen in 47 multiple myeloma cell lines against the NCATS MIPE library collection: SKMM1_PLB cell viability assay (AID 1919863); details: SKMM1 myeloma viability, CellTiter-Glo ATP, 48 h; viability: hits give low values; note: nearly all actives have a fitted effect of over 35% in size; for viability: series mostly up to about 46 µM
# Summary of the method: as §1
# [4] = Quantitative High-Throughput drug screen in 47 multiple myeloma cell lines against the NCATS MIPE library collection: U266_ATCC cell viability assay (AID 1919864); note: nearly all actives have a fitted effect of over 35% in size
# Summary of the method: as §1
# [5] = Quantitative High-Throughput drug screen in 47 multiple myeloma cell lines against the NCATS MIPE library collection: XG6_PLB cell viability assay (AID 1919865); note: nearly all actives have a fitted effect of over 40% in size
# Summary of the method: as §1
# [6] = Quantitative High-Throughput drug screen in 47 multiple myeloma cell lines against the NCATS MIPE library collection: XG1_PLB cell viability assay (AID 1919866); note: nearly all actives have a fitted effect of over 35% in size
# Summary of the method: as §1
# [7] = Quantitative High-Throughput drug screen in 47 multiple myeloma cell lines against the NCATS MIPE library collection: VP6_DJ cell viability assay (AID 1919867); note: nearly all actives have a fitted effect of over 40% in size
# Summary of the method: as §1
# [8] = Quantitative High-Throughput drug screen in 47 multiple myeloma cell lines against the NCATS MIPE library collection: PE2_PLB cell viability assay (AID 1919869); note: nearly all actives have a fitted effect of over 35% in size
# Summary of the method: as §1
# [9] = Quantitative High-Throughput drug screen in 47 multiple myeloma cell lines against the NCATS MIPE library collection: OPM2_DSMZ cell viability assay (AID 1919872); note: nearly all actives have a fitted effect of over 30% in size
# Summary of the method: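 CellTiter-Glo ATP luminescence gave viability after 48 h compound treatment at 37C of 500 multiple myeloma cells per well. Normalisation used DMSO-only wells as 100% and media-only wells as 0% viability; primary qHTS of approved and investigational drugs.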
# [10] = Quantitative High-Throughput drug screen in 47 multiple myeloma cell lines against the NCATS MIPE library collection: KMS11_JCRBsus cell viability assay (AID 1919873); note: nearly all actives have a fitted effect of over 50% in size
# Summary of the method: as §1
# [11] = Quantitative High-Throughput drug screen in 47 multiple myeloma cell lines against the NCATS MIPE library collection: KMS28BM_JCRB cell viability assay (AID 1919874); note: nearly all actives have a fitted effect of over 35% in size
# Summary of the method: as §1
# [12] = Quantitative High-Throughput drug screen in 47 multiple myeloma cell lines against the NCATS MIPE library collection: KMS28PE_JCRB cell viability assay (AID 1918983); note: nearly all actives have a fitted effect of over 35% in size
# Summary of the method: as §1
# [13] = Quantitative High-Throughput drug screen in 47 multiple myeloma cell lines against the NCATS MIPE library collection: KMS34_JCRB cell viability assay (AID 1918985); note: nearly all actives have a fitted effect of over 40% in size
# Summary of the method: as §1
# [14] = Quantitative High-Throughput drug screen in 47 multiple myeloma cell lines against the NCATS MIPE library collection: OCIMY7_PLB cell viability assay (AID 1918987); note: nearly all actives have a fitted effect of over 65% in size
# Summary of the method: as §1
# [15] = Quantitative High-Throughput drug screen in 47 multiple myeloma cell lines against the NCATS MIPE library collection: PCM6_Riken cell viability assay (AID 1919870); note: nearly all actives have a fitted effect of over 30% in size
# Summary of the method: as §1
# [16] = Quantitative High-Throughput drug screen in 47 multiple myeloma cell lines against the NCATS MIPE library collection: RPMI8226_ATCC cell viability assay (AID 1919871); note: nearly all actives have a fitted effect of over 30% in size
# Summary of the method: as §1
# [17] = Quantitative High-Throughput drug screen in 47 multiple myeloma cell lines against the NCATS MIPE library collection: UTMC2_PLB cell viability assay (AID 1919868); note: nearly all actives have a fitted effect of over 55% in size
# Summary of the method: as §1
# [18] = Quantitative High-Throughput drug screen in 47 multiple myeloma cell lines against the NCATS MIPE library collection: OCIMY5_PLB cell viability assay (AID 1918988); note: nearly all actives have a fitted effect of over 65% in size
# Summary of the method: as §1
# Potency is the fitted concentration of half-maximal effect.
smiles,measurement,setting,value
COc1ccccc1OCC(O)CN1CCN(CC(=O)Nc2c(C)cccc2C)CC1 (stereo unspecified),Potency,[1],inactive
same,Potency,[2],inactive
same,viability,[3],110%
same,Potency,[4],inactive
same,Potency,[5],inactive
same,Potency,[6],inactive
same,Potency,[7],inactive
same,Potency,[8],inactive
same,Potency,[9],inactive
same,Potency,[10],inactive
same,Potency,[11],inactive
O=C(CCCN1CCC(O)(c2ccc(Cl)cc2)CC1)c1ccc(F)cc1,Potency,[12],16.6 µM (active)
same,viability,[3],92.3%
same,Potency,[9],inactive
same,Potency,[10],23.5 µM (active)
Cc1ccc(-c2cc(C(F)(F)F)nn2-c2ccc(S(N)(=O)=O)cc2)cc1,Potency,[13],1.32 µM (active)
same,Potency,[14],20.9 µM (active)
same,Potency,[8],inactive
same,Potency,[9],inactive
CCC1(c2ccccc2)C(=O)NCNC1=O,Potency,[13],inactive
same,Potency,[2],8.33 µM (active)
same,Potency,[4],2.96 µM (active)
same,Potency,[5],2.09 µM (active)
same,Potency,[6],2.96 µM (active)
same,Potency,[7],4.69 µM (active)
same,Potency,[15],3.72 µM (active)
same,Potency,[9],inactive
same,Potency,[10],inactive
same,Potency,[11],inactive
O=C(c1ccc(OCCN2CCCCC2)cc1)c1c(-c2ccc(O)cc2)sc2cc(O)ccc12,Potency,[2],5.9 µM (active)
same,Potency,[3],26.4 µM (active)
same,Potency,[5],20.9 µM (active)
same,Potency,[16],14.8 µM (active)
same,Potency,[10],16.6 µM (active)
same,Potency,[11],23.5 µM (active)
CN1CCN(CCCN2c3ccccc3Sc3ccc(Cl)cc32)CC1,Potency,[14],26.4 µM (active)
same,Potency,[2],16.6 µM (active)
same,Potency,[4],18.7 µM (active)
same,Potency,[5],14.8 µM (active)
same,Potency,[6],14.8 µM (active)
same,Potency,[17],23.5 µM (active)
same,Potency,[8],23.5 µM (active)
same,Potency,[9],inactive
same,Potency,[10],14.8 µM (active)
same,Potency,[11],20.9 µM (active)
OCCN(CCO)c1nc(N2CCCCC2)c2nc(N(CCO)CCO)nc(N3CCCCC3)c2n1,Potency,[12],20.9 µM (active)
same,Potency,[4],23.5 µM (active)
same,Potency,[5],18.7 µM (active)
same,Potency,[6],23.5 µM (active)
same,Potency,[17],20.9 µM (active)
same,Potency,[10],16.6 µM (active)
same,Potency,[11],16.6 µM (active)
Clc1ccccc1C(c1ccccc1)(c1ccccc1)n1ccnc1,Potency,[4],inactive
same,Potency,[5],5.9 µM (active)
same,Potency,[7],14.8 µM (active)
same,Potency,[16],14.8 µM (active)
CC(C)C(=O)Nc1ccc([N+](=O)[O-])c(C(F)(F)F)c1,Potency,[13],inactive
same,Potency,[2],8.33 µM (active)
same,Potency,[4],4.69 µM (active)
same,Potency,[5],1.05 µM (active)
same,Potency,[6],1.87 µM (active)
same,Potency,[8],3.32 µM (active)
same,Potency,[16],inactive
same,Potency,[9],inactive
same,Potency,[11],inactive
COc1ccc2c(c1)c(CC(=O)O)c(C)n2C(=O)c1ccc(Cl)cc1,Potency,[1],18.7 µM (active)
same,Potency,[13],inactive
same,Potency,[2],inactive
same,viability,[3],128%
same,Potency,[4],18.7 µM (active)
same,Potency,[5],18.7 µM (active)
same,Potency,[6],5.26 µM (active)
same,Potency,[16],inactive
same,Potency,[9],inactive
same,Potency,[10],inactive
same,Potency,[11],inactive
Cc1cnc(C(=O)NCCc2ccc(S(=O)(=O)NC(=O)NC3CCCCC3)cc2)cn1,Potency,[6],20.9 µM (active)
same,Potency,[16],16.6 µM (active)
same,Potency,[9],inactive
Cc1ccc(C(=O)Nc2ccc(S(=O)(=O)O)c3cc(S(=O)(=O)O)cc(S(=O)(=O)O)c23)cc1NC(=O)c1cccc(NC(=O)Nc2cccc(C(=O)Nc3cc(C(=O)Nc4ccc(S(=O)(=O)O)c5cc(S(=O)(=O)O)cc(S(=O)(=O)O)c45)ccc3C)c2)c1,Potency,[2],0.833 µM (active)
same,Potency,[4],inactive
same,Potency,[11],inactive
CS(=O)(=O)Nc1ccc([N+](=O)[O-])cc1Oc1ccccc1,Potency,[12],0.187 µM (active)
same,Potency,[5],inactive
same,Potency,[6],inactive
same,Potency,[15],inactive
same,Potency,[16],16.6 µM (active)
same,Potency,[11],inactive
C[C@H]1c2cccc(O)c2C(O)=C2C(=O)[C@]3(O)C(O)=C(C(N)=O)C(=O)[C@@H](N(C)C)[C@@H]3[C@@H](O)[C@@H]21,Potency,[5],18.7 µM (active)
same,Potency,[6],18.7 µM (active)
Cn1ccc2cc3c(cc21)CCN3C(=O)Nc1cccnc1,Potency,[5],11.8 µM (active)
same,Potency,[16],inactive
Nc1ccn([C@H]2CC[C@@H](CO)O2)c(=O)n1,Potency,[12],inactive
same,viability,[3],109%
same,Potency,[4],inactive
same,Potency,[5],10.5 µM (active)
same,Potency,[8],inactive
same,Potency,[9],inactive
same,Potency,[10],inactive
same,Potency,[11],inactive
CN1CCN2c3ccccc3Cc3ccccc3C2C1 (stereo unspecified),Potency,[2],16.6 µM (active)
same,Potency,[5],10.5 µM (active)
same,Potency,[6],18.7 µM (active)
same,Potency,[17],inactive
same,Potency,[10],23.5 µM (active)
same,Potency,[11],23.5 µM (active)
NC(CO)C(=O)NNCc1ccc(O)c(O)c1O (stereo unspecified),Potency,[13],26.4 µM (active)
same,Potency,[2],inactive
same,Potency,[3],11.8 µM (active)
same,Potency,[5],inactive
same,Potency,[6],inactive
same,Potency,[9],18.7 µM (active)
same,Potency,[11],23.5 µM (active)
CC(C)NCC(O)c1ccc(O)c(O)c1 (stereo unspecified),Potency,[2],4.18 µM (active)
same,Potency,[3],16.6 µM (active)
same,Potency,[4],16.6 µM (active)
same,Potency,[5],0.743 µM (active)
same,Potency,[6],1.87 µM (active)
same,Potency,[7],0.0332 µM (active)
same,Potency,[8],1.48 µM (active)
same,Potency,[15],1.18 µM (active)
same,Potency,[9],inactive
same,Potency,[10],16.6 µM (active)
same,Potency,[11],7.43 µM (active)
N[C@@H](Cc1c[nH]c2ccc(O)cc12)C(=O)O,Potency,[13],inactive
same,Potency,[14],inactive
same,Potency,[18],inactive
same,Potency,[2],inactive
same,viability,[3],109%
same,Potency,[6],inactive
same,Potency,[16],1.05 µM (active)
same,Potency,[9],inactive
same,Potency,[10],inactive
same,Potency,[11],inactive
C[C@](N)(Cc1ccc(O)c(O)c1)C(=O)O,Potency,[4],18.7 µM (active)
same,Potency,[6],inactive
same,Potency,[17],inactive
same,Potency,[9],7.43 µM (active)
same,Potency,[10],7.43 µM (active)
same,Potency,[11],inactive
CC(CCc1ccc(O)cc1)NCCc1ccc(O)c(O)c1 (stereo unspecified),Potency,[1],18.7 µM (active)
same,Potency,[13],9.35 µM (active)
same,Potency,[18],20.9 µM (active)
same,Potency,[2],26.4 µM (active)
same,Potency,[3],18.7 µM (active)
same,Potency,[4],23.5 µM (active)
same,Potency,[6],23.5 µM (active)
same,Potency,[8],20.9 µM (active)
same,Potency,[15],20.9 µM (active)
same,Potency,[16],18.7 µM (active)
same,Potency,[9],18.7 µM (active)
same,Potency,[10],26.4 µM (active)
same,Potency,[11],26.4 µM (active)
CC(COc1ccccc1)N(CCCl)Cc1ccccc1 (stereo unspecified),Potency,[13],inactive
same,viability,[3],112%
same,Potency,[4],inactive
same,Potency,[16],inactive
same,Potency,[9],inactive
same,Potency,[10],inactive
same,Potency,[11],18.7 µM (active)
COc1cc2c(c(OC)c1OC)-c1ccc(OC)c(=O)cc1[C@@H](NC(C)=O)CC2,Potency,[2],inactive
same,Potency,[5],inactive
same,Potency,[6],inactive
same,Potency,[17],inactive
same,Potency,[8],inactive
same,Potency,[15],inactive
same,Potency,[9],inactive
same,Potency,[10],inactive
Fc1ccc([C@@H]2CCNC[C@H]2COc2ccc3c(c2)OCO3)cc1,Potency,[12],20.9 µM (active)
same,Potency,[6],inactive
same,Potency,[15],inactive
same,Potency,[9],18.7 µM (active)
same,Potency,[10],23.5 µM (active)
same,Potency,[11],20.9 µM (active)
CC12CC3CC(C)(C1)CC(N)(C3)C2,Potency,[12],inactive
same,viability,[3],125%
same,Potency,[5],20.9 µM (active)
same,Potency,[6],23.5 µM (active)
same,Potency,[15],20.9 µM (active)
same,Potency,[9],inactive
same,Potency,[11],2.64 µM (active)
COc1ccccc1OCCNCC(O)COc1cccc2[nH]c3ccccc3c12 (stereo unspecified),Potency,[6],18.7 µM (active)
same,Potency,[8],inactive
same,Potency,[15],16.6 µM (active)
same,Potency,[9],inactive
Cc1cn([C@H]2C[C@H](N=[N+]=[N-])[C@@H](CO)O2)c(=O)[nH]c1=O,Potency,[13],inactive
same,Potency,[14],16.6 µM (active)
same,Potency,[2],29.6 µM (active)
same,viability,[3],139%
same,Potency,[4],16.6 µM (active)
same,Potency,[6],16.6 µM (active)
same,Potency,[15],14.8 µM (active)
same,Potency,[16],inactive
same,Potency,[9],inactive
same,Potency,[10],inactive
same,Potency,[11],inactive
